The results in this text go back to PubChem BioAssay AID463195 (Sanford-Burnham Center for Chemical Genomics, 2010).

For orientation: inhibition means the change of the read-out against control, counted positive when it falls.

Structures are written as SMILES. Hit rate of the full screen: of about 330,000 compounds, about 4,600 (1.4%) were called active. The full list was thinned out, with actives kept by preference. Values without a mark were called inactive.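 How the source made its calls: active means inhibition of 40% or more at the single tested concentration; inactive means the rest.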

The assay is described as follows: growth inhibitors of isogenic TIM10 control yeast, primary screen, counter-screen for tim10-1 yeast inhibitor project, luminescence, uHTS (AID 463195).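 Further: wild-type TIM10 isogenic control strain grown at permissive 25 °C; 0% = DMSO yeast wells and 100% = minimal medium wells without yeast.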 As to conditions: S. cerevisiae TIM10 strain growth, BacTiter-Glo luminescence, 24 h; at 10 µM; hits give high values. In general terms: Counterscreens check selectivity or assay interference.
In the case of `COc1ccccc1-n1ccnc(SCC(=O)NC2CCCCC2)c1=O`, the inhibition was 15.4%. For `CC(C)CCn1c(=O)c2c(nc3n2CCCN3Cc2ccccc2)n(C)c1=O` the value was 11.2%.

As to `CCCCn1c(=O)c(CCC(=O)OCC(=O)Nc2ccc(C)c(Cl)c2)nc2ccccc21`, the inhibition is -6.83%. For `Cc1ccc(-c2noc(CSc3nnc(-c4ccncc4)n3-c3ccc(F)cc3)n2)cc1` the value was 46.2% (active); for `Cc1ccc(C(=O)Nc2ccc(NC(=O)c3cccs3)cc2)c(C)c1`, -11.8%; for `CCOC(=O)C1Sc2[nH]c(=O)sc2C(c2ccc(Cl)cc2)C1C(=O)OCC` (stereo not given), 44.2% (active).

As to `Cc1cccc(NC(=O)c2ccc([N+](=O)[O-])o2)c1`, the inhibition is 60.3% (active). For `COc1cccc(NC(=O)COC(=O)CCOc2ccccc2OC)c1` the value was 30%; for `COc1cccc(NC(=S)N(CCc2c(C)[nH]c3ccccc23)Cc2ccco2)c1`, 15.9%. For `Cc1nnc(-c2ccc(Oc3ccc(C)c(C)c3)c([N+](=O)[O-])c2)o1`, the inhibition is 17.1%.

As for `CCN(CC(=O)Nc1ccc(OC)cc1)C(=O)CSCc1ccc(C)cc1`, the inhibition was -9.01%. As to `C=CC[C@H](CC(=O)OC(C)(C)C)C(=O)OC[C@H]1CCCN1C(=O)[C@H](CC=C)CC(=O)N(CCO)Cc1ccccc1`, the inhibition is 4.94%. For `Fc1ccc(/C=N/n2c(COc3ccccc3)n[nH]c2=S)cc1` the value was 40.9% (active). On to `O=[N+]([O-])c1cc([N+](=O)[O-])c(Oc2cc(F)cc(F)c2F)cc1NN1CCCCC1`, for which the inhibition is -1.5%.

With `O=C(Nc1ccc2c(c1)CCC2)c1ccc(Br)s1`, the inhibition was 61.4% (active). For `CCOC(=O)c1cc2c(=O)[nH]c(C(Cl)(Cl)Cl)nc2o1` the value was 1.82%; for `CC(=O)c1ccc(N2Cc3ccccc3C2)cc1`, 8.18%. For `CC(OC(=O)c1ccc2ccccc2n1)C(=O)c1ccccc1` (stereo not given) the value was 3.19%; for `COc1ccc(C(=O)NC(C)c2nccs2)cc1OC1CCN(C(C)C)CC1` (stereo not given), -15%. Consider `Cn1c(=O)c2c(nc(NCCNC(=O)c3ccco3)n2Cc2ccccc2F)n(C)c1=O`, for which the inhibition was -1.93%. For `CCN(CC)CCN(C(=O)c1ccc(S(=O)(=O)N2CCOCC2)cc1)c1nc2cc3c(cc2s1)OCCO3` the value was 41% (active). Regarding `CCn1c(CSCc2c(Cl)cccc2Cl)n[nH]c1=S`, the inhibition was 53.7% (active). For `CC1(C)NC(=O)N(CCCCSc2ccc(Cl)cc2)C1=O` the value was -13.6%. For `CC(=O)c1c(C)n([O-])c2ccccc2[n+]1=O` the value was -2.57%. For `CSc1nnc2ccc(-c3ccc(C)cc3)nn12` the value was 7.14%.

As to `O=[N+]([O-])c1ccccc1S(=O)(=O)Nc1cccc2cccnc12`, the inhibition was 44.6% (active). For `O=C(O)CCCC(=O)Nc1ccccc1-n1ccnc1` the value was 95.9% (active); for `Cc1ccc(NC(=O)c2ccc(Oc3ncccn3)cc2)cc1`, 9.43%. For `NC(=S)Nc1c(Cl)cccc1Cl` the value was -2.06%. For `CCCCN(CCCC)CC(O)Cn1c2ccccc2c(=O)c2ccccc21` (stereo not given) the value was -7.98%; for `Cc1cccc(NC(=O)CN2CCN(C(=O)C3CCN(C(=O)/C=C/c4ccccc4)CC3)CC2)c1C`, 8.87%. In the case of `O=C1C=CC(=O)N1c1ccc(N2CCCCC2)cc1`, the inhibition was 73.2% (active). For `O=C(CCN1CCN(c2ccccc2)CC1)NNC(=S)Nc1ccccc1` the value was 1.6%; for `Cc1noc(C)c1NC(=O)Nc1cccc2c1O[C@H](CN(C)S(=O)(=O)c1c(C)noc1C)[C@@H](C)CN([C@H](C)CO)C2=O`, 9.51%; for `COc1ccc(C(=O)N2CC3(C)CC2CC(C)(C)C3)cc1OC` (stereo not given), 9.33%. In the case of `O=C(CCN1C(=O)[C@@H]2Cc3ccccc3CN2C1=O)NCc1ccccc1`, the inhibition was 4.78%.

Consider `Cc1cc(Nc2ccccc2)n(C(=O)c2ccc(N)cc2)n1`, for which the inhibition is 57.7% (active). For `CC(=O)Nc1ccc(N2C(=O)C3C4C=CC(CC4)C3C2=O)cc1` (stereo not given) the value was 3.72%. For `CC(C)n1c(O)c(N=Nc2ccccn2)c2ccccc21` the value was 3.1%. `COc1ccc(C(CNC(=O)COc2ccc([N+](=O)[O-])cc2)N2CCCCC2)cc1` (stereo not given): the inhibition is 8.46%. For `O=[N+]([O-])c1cccc(Nc2c3ccccc3nc3ccccc23)c1` the value was 42.1% (active). For `Cc1cc(C)c(CN2CCN(C(=O)Cn3ccc(NC(=O)OCc4ccccc4)nc3=O)CC2)c(C)c1` the value was 14.5%; for `CC1CC2=C(CC1/C=N/NC(N)=S)C(C)(C)CCC2` (stereo not given), 13.8%. For `COc1ccc(CNC(=O)C2CCN(C(=O)c3ccco3)CC2)cc1` the value was 6.55%; for `COc1ccc(-c2cc3nc(C)c(CCC(=O)NC(C)CCc4ccco4)c(C)n3n2)c(OC)c1` (stereo not given), 23.7%.

For the molecule `O=C(CNC(=O)c1cccs1)N/N=C/c1cccc(Br)c1`, the inhibition was 18.4%. For `Cc1cc(/C=C(/C#N)C(=O)Nc2ccc(Cl)cc2)c(C)n1-c1cccnc1` the value was -8.09%; for `CNC(=S)NNC(=O)c1oc2nc(-c3ccccc3)cc(-c3ccco3)c2c1N`, 2.74%. For `CCCCN(CC)CCCNC(=O)c1ccc(CSc2nc3ccncc3[nH]2)cc1` the value was -7.87%. For `CCC(C)(C)n1nnnc1CN1CCN(c2nc3ccc(C)cc3cc2C#N)CC1` the value was 41.5% (active); for `N#Cc1cccc(Nc2c3c(nc4ccccc24)CCCC3)c1`, 22.5%; for `COc1ccc(Nc2oc(-c3ccccc3Cl)nc2C#N)cc1`, 13.8%.

In the case of `Cc1cc(OCCCC(=O)NCCN2C(=O)S/C(=C\c3cccnc3)C2=O)ccc1Cl`, the inhibition is 38.4%.

In the case of `O=C(Nc1ccc2c(c1)OCCO2)C1CCCN(c2ncccn2)C1` (stereo not given), the inhibition is -4.49%.

Consider `CC(C)(C)c1nnc(NC(=O)C2c3ccccc3Oc3ccccc32)s1`, for which the inhibition is 29.5%. For `COC(C[C@@H]1O[C@@H]1C(=O)[C@H](C)OCc1ccccc1)OC` the value was -11%. `CCOC(=O)CNC(=O)CSc1ccc2nnc(-c3cccnc3)n2n1`: the inhibition was -17.7%. For `COc1ccc(/C=N/Nc2ccccc2C(=O)O)cc1` the value was 13.9%; for `CC(=O)N1c2ccccc2N(Cc2ccc([N+](=O)[O-])cc2)C(=O)C1(C)C`, 27.8%; for `O=c1c2c(-c3ccccc3)ccnc2[nH]n1-c1ccccc1`, -17.3%. For `CC(=O)Oc1ccc(N(C(C)=O)S(=O)(=O)c2ccc3ccccc3c2)cc1Br` the value was 48.2% (active). Consider `O=[N+]([O-])c1ccccc1/C=C/CN1CCC(O)CC1`, for which the inhibition was -13.6%. For `O=C(Nc1cccnc1Cl)c1cc(-c2ccccc2O)on1` the value was 3.29%; for `CC(C(=O)Nc1ccc(F)c(F)c1F)N1CCCCCC1` (stereo not given), -12.6%; for `Cc1ccc2nc(N(CCN(C)C)C(=O)C3=COCCO3)sc2c1`, 53.1% (active). For `CCCCCC(=O)Nc1ccc(-c2cn3cccnc3n2)cc1` the value was 33.6%; for `COc1ccc(S(=O)(=O)Nc2cc(C)on2)cc1NC(C)=O`, 12%; for `CC1(C)CC(=O)C=C(NCCN2CCNCC2)C1`, 5.33%. For `C=CC[C@H](CC(=O)N(CCO)Cc1ccccc1)C(=O)N[C@@H](COC(=O)[C@@H](CC=C)Cc1ccc(F)cc1)Cc1ccccc1` the value was 5.57%; for `O=C(COC(=O)c1ccc(Cl)nc1)NCc1cccs1`, 7.82%. For `CC1(c2ccccc2)CC(C)(C)N(C(=O)c2cc([N+](=O)[O-])cc([N+](=O)[O-])c2)c2ccccc21` (stereo not given), the inhibition was -3.92%. For `Cc1ccc(N2C(=O)C3C4C=CC(CC4)C3C2=O)cc1Br` (stereo not given) the value was 0.46%; for `CN(C)CCCN(C(=O)c1ccc(S(=O)(=O)N2CCCc3ccccc32)cc1)c1nc2ccc(F)cc2s1`, 40.9% (active); for `C/C(CC1CC(C)(C)OC1=O)=N/Nc1nc(-c2ccccc2)cs1` (stereo not given), 17.6%. For `Cn1c(=O)cc(OCCCC(=O)N2CCN(c3ccccn3)CC2)c2ccccc21` the value was 13.5%.

Consider `COc1ccc(-c2n[nH]c(C)c2-c2ccccc2OC)c(O)c1`, for which the inhibition is 25.2%. With `N/C(=N\OC(=O)CC1CCCCC1)c1ccccc1`, the inhibition was 38%.

On to `O/N=C(\c1ccc2c(c1)OCCO2)C1CCCCC1`, for which the inhibition was 3.12%. For `CCOC(=O)C1(C)NC(c2ccco2)C2C(=O)N(c3ccccc3)C(=O)C21` (stereo not given) the value was -0.047%. For `O=C(Oc1ccc(F)cc1)N1CCOCC1` the value was 97.5% (active); for `COc1ccccc1Oc1ccc(N2CC(C(=O)OCC(=O)c3ccc(F)cc3)CC2=O)cc1` (stereo not given), 19.9%. For `O=C(Nc1ccccc1F)c1ccccc1-c1ccc(C(F)(F)F)cc1` the value was 9.5%.

Take `O=C(Nc1ccc(Br)cn1)c1ccc([N+](=O)[O-])o1`: the inhibition was 57.3% (active). For `C=CCC(CC=C)(C(N)=O)c1ccccc1` the value was 1.01%; for `Nc1ncnc2c1ncn2[C@@H]1O[C@H](CNS(=O)(=O)c2ccc(-c3ccno3)s2)[C@@H](O)[C@H]1O`, -1.72%.

On to `CC(=O)Nc1ccc(S(=O)(=O)Nc2ccc(N3CCCCC3)cc2)cc1`, for which the inhibition is -2.15%. For the molecule `CC(C)CC(COCc1ccc(Cl)cc1)N1CCN(C(=O)c2ccc(C(F)(F)F)cc2)CCC1=O` (stereo not given), the inhibition was 17.7%.

With `CCSc1ncnc2c(C#N)c3n(c12)CCCCC3`, the inhibition is -29.8%.

On to `CNC(=O)NC(=O)C(OC(=O)c1cccc(S(=O)(=O)N2CCCCC2)c1)c1ccccc1` (stereo not given), for which the inhibition was 15.5%. For `Cc1ccc(Nc2nc(CSc3nnc(-c4ccncc4)n3-c3ccccc3C)cs2)cc1` the value was 19.6%; for `Cc1ccsc1C(=O)N[C@@H](C)c1nnc2ccccn12`, 0.47%; for `O=c1oc(-c2ccccc2NS(=O)(=O)c2ccc(Cl)cc2)nc2ccccc12`, 59.4% (active). For `O=C(/C=C/c1ccc(N2CCOCC2)cc1)c1ccccc1` the value was 39.5%; for `Cc1nc2cc(C(F)(F)F)ccc2n1CCNc1nc(-c2cc(Cl)c(N)c(Cl)c2)cs1`, 3.25%; for `COc1cc(NS(=O)(=O)c2ccc3ccccc3c2)c2ncccc2c1`, 9.71%.
